Hit rate of the full screen: of about 48,000 compounds, about 13,000 (27%) showed an effect of 50% or more. The list shows a part of the results.
tested on: Wolbachia pipientis; assay: Anti-Wolbachia Cell-Based Screen; format: functional; parameters: scale not given: in the data most compounds retested in dose-response had high values; settings: 5 µM

| Structure (SMILES) | Percent Effect |
| --- | --- |
| O=C(O)C(F)(F)F.c1ccc(CCNCC2Cn3nncc3CO2)cc1 (configuration not stated) | -6.101% |
| CCc1ccc2nc(C)cc(C(=O)NCc3csc(N(C)C)n3)c2c1 | -26.8% |
| CNCC(=O)N1CCCC1c1nc(C(C)C)no1 (configuration not stated) | 10.93% |
| O=C(NCCn1ccnc1-c1cc2n(n1)CCNC2)c1ccc(F)cc1 | 10.43% |
| CNc1ncccc1CN1CCCCC1c1cc(C)n2ccnc2n1 (configuration not stated) | 94% |
| CC(C)CN1CC(C(=O)NCCOc2ccc3c(c2)OCO3)CC1=O (configuration not stated) | 103.1% |
| Cc1ccccc1C(C)(C)CNC(=O)CCSc1nnnn1C | -6.777% |
| CCC[C@H]1CN(c2nc(CO)cs2)C[C@@H]1NC(=O)C1CCC1 | 94.3% |
| CN(c1nc(Cn2cnccc2=O)cs1)C1CC1 | 6.38% |
| CC(C)COCc1cncc2c1CCN(C(=O)c1cscn1)C2.O=C(O)C(F)(F)F | 82.53% |
| CC(C)SCC(=O)NCc1cc2n(n1)CCCN(C1CCCCC1)C2 | 96.57% |
| O=C(c1ccncc1)N1CCCn2nnc(Cn3cccn3)c2C1 | 4.632% |
| CCCC(=O)N1CC[C@@H]2[C@H](CC1)N(Cc1cccnc1)CCS2(=O)=O.O=C(O)C(F)(F)F.O=C(O)C(F)(F)F | -5.055% |
| O=C(NCC1CC1)C1CCCN(c2cccc(C(F)(F)F)n2)C1 (configuration not stated) | -14.15% |
| COc1ccc(CN2CCC(C(N)=O)CC2)cc1SC(F)(F)F | 0.6878% |
| Cc1noc([C@@H]2C[C@H]3OCC[C@H]3N(S(=O)(=O)c3ccccc3)C2)n1 | 116% |
| O=C(O)C(c1ccc2c(c1)OCO2)N1CCC(O)(c2cccnc2)CC1 (configuration not stated) | -24.46% |
| CO[C@H]1CCN(S(=O)(=O)c2cn(C)cn2)[C@H]1Cc1ccccc1.O=C(O)C(F)(F)F | 1.513% |
| CC(C)NC(=O)C[C@@H]1CCNC[C@@H]1Cc1cc(-c2ccccn2)on1 | -9.264% |
| O=C(CCOc1ccc(Br)cc1)N1CCN(c2cnccn2)CC1 | 108.9% |
| CCc1nccn1CC(=O)N1C[C@H]2CC[C@@H]1CN(S(=O)(=O)N(C)C)C2 | -7.287% |
| COCCNC(=O)[C@]12COC[C@H]1CN(C1CCOCC1)C2 | -42.69% |

| Structure (SMILES) | Percent Effect |
| --- | --- |
| CN(C)CCN1CCOCC2(CCN(Cc3ccc[nH]3)CC2)C1.O=C(O)C(F)(F)F.O=C(O)C(F)(F)F.O=C(O)C(F)(F)F | -10.04% |
| F[C@@H]1CN(C2CCC2)C[C@@H]1OCc1nc2ncccc2[nH]1 | 0.839% |
| O=C(O)C(F)(F)F.O=C(c1ccco1)N1CCCC2(CN(Cc3cccs3)CCO2)C1 (configuration not stated) | 7.002% |
| COCc1nc(C(=O)N2CCCC2c2noc(C(C)C)n2)cs1 (configuration not stated) | -1.506% |
| CC(=O)NCCNC(=O)c1sc(-c2ccc(C)cc2C)nc1C | -3.584% |
| Cn1nc(CN2CCCN(C3CCCC3)CC2)c2c(Cl)cccc21 | 4.033% |
| C=Cc1ccc(C(=O)N2CCCC(Nc3ccc(F)cc3)C2)cc1 (configuration not stated) | -17.89% |
| COc1cccc(CNC(=O)N2CCCC(Cn3cc(CN)nn3)C2)c1 (configuration not stated) | -31.64% |
| CCCc1cc(C(=O)Nc2nc(SC)ns2)[nH]n1 | -43.27% |
| Cc1nc(CN2CC(CCCc3ccccn3)(C(=O)N(C)C)C2)co1 | 55.58% |
| Cc1cccc(CN2C(=O)CCC23CCN(Cc2nccn2C)CC3)n1 | 88.13% |
| c1ccc(-c2cnc(CNC3CCCN(c4cccnn4)C3)o2)cc1 (configuration not stated) | -8.343% |
| Cc1nc2c(C(=O)O)cccc2n1-c1ccc(C(=O)N2CCCC2)o1 | -15.07% |
| Cc1ccc(C)c(C(NC(=O)C2CC2)c2cccnc2)c1 (configuration not stated) | -2.241% |
| CC(c1ccon1)N(C)C(=O)C1CCN(C(=O)C2CCC2)CC1 (configuration not stated) | -1.254% |
| CS(=O)(=O)NC(=O)c1nnn(-c2ccccc2)c1C1CC1 | 97.89% |
| CCCc1cc(C(=O)N2CCC3(CCCN(CCOC)C3=O)C2)cs1 (configuration not stated) | 13.33% |
| COCCOCCNS(=O)(=O)C1CS(=O)(=O)c2ccccc21 (configuration not stated) | 2.377% |
| COc1ccccc1C1CNC(=O)c2nc(-c3cn(C)nc3C)[nH]c2C1 (configuration not stated) | -4.665% |
| NC(=O)Nc1cccc(C(=O)N(Cc2ccncc2)C2CC2)c1 | 8.655% |
| CC(C)C(C)(CNC(=O)OC(C)(C)C)NC(=O)c1cnccn1 (configuration not stated) | 1.478% |
| Cn1cc(CN2C[C@@H]3COC[C@]3(CNC(=O)c3ccsc3)C2)cn1.O=C(O)C(F)(F)F | -12.06% |

| Structure (SMILES) | Percent Effect |
| --- | --- |
| Cc1ncsc1C(=O)NCc1ccc(-c2n[nH]cc2C(=O)N(C)C)cc1 | 72.18% |
| CC(C)(C)c1oc(C(N)=O)cc1CN1CCCCC1CN1CCOCC1 (configuration not stated) | -21.84% |
| Cc1nn(-c2ccccc2)c(C)c1-c1ccnc(N2CCCNCC2)n1 | 14.93% |
| c1ccc(Cc2noc(CN3CCCC3Cn3cccn3)n2)cc1 (configuration not stated) | 101.6% |
| Cc1ccc2cc(C3(O)CCN(C(=O)[C@@H]4CCCCN4)CC3)ccc2n1 | -9.232% |
| CN(CC(=O)NC(C)(C#N)C1CC1)Cc1nnc(C2CC2)n1C (configuration not stated) | -18.04% |
| CCn1ccc(NC(=O)CN2C(=O)C(C)(C)c3ccccc32)n1 | 112.9% |
| C[C@@H]1CN(S(=O)(=O)N2CCCC2)C[C@@]1(O)C1CC1 | -6.629% |
| CN(Cc1nc2ccccc2[nH]1)C(=O)CN(C)c1ccccc1 | -21.88% |
| Cc1ccc(CN2C[C@@H]3COC[C@H](NS(C)(=O)=O)[C@@H]3C2)o1.O=C(O)C(F)(F)F | 6.614% |
| CCc1ccc(OCC(O)CN2CCN(CCO)CC2)cc1.Cl.Cl (configuration not stated) | 85.64% |
| Cc1nn(C(C)C)c(C)c1NC(=O)c1ccccc1 | -6.028% |
| Cc1cc(NC(=O)N(Cc2ccc(C#N)cc2)C(C)C)no1 | 2.443% |
| CN(CCCC#N)C1CCCN(Cc2noc(C3CC3)n2)C1 (configuration not stated) | -8.895% |
| O=C(c1cc(C2CC2)[nH]n1)N1CCN(Cc2ccc3c(c2)OCO3)CC1 | 118.4% |
| Cc1noc(-c2ccc(N3CCCC(C(=O)N4CCSCC4)C3)nc2)n1 (configuration not stated) | -16.11% |
| COCCCNC(=O)c1ccccc1S(C)(=O)=O | 133.8% |
| Cc1nn(-c2ccccc2)cc1C(=O)N1CCCC1c1cnn(C)c1 (configuration not stated) | 105.2% |
| CCn1cc(CN2CCCN(C(=O)c3ccc(C)o3)CC2)cn1 | 126.6% |
| O=C(NC1CCC1)[C@H]1CCS(=O)(=O)[C@@H]2CN(CCc3ccccc3)C[C@H]12.O=C(O)C(F)(F)F | 0.08141% |
| CC(=O)N1CCCC1c1cc(N2CCN(CC3CC3)CC2)cc(C)n1 (configuration not stated) | 101% |
| CN(Cc1cccnc1)Cc1cncc2c1CCN(Cc1ccoc1)C2.Cl.Cl.Cl | 98.31% |

| Structure (SMILES) | Percent Effect |
| --- | --- |
| COc1cccc(CN2CC[C@H](NC(C)=O)[C@@H](O)CC2)c1F | 34.02% |
| CN(C)c1nc2c(c(NCc3cc(O)ncn3)n1)CCCC2 | 14.14% |
| Cc1cnc(C(=O)N2CCCCC2c2nc(C)cs2)cn1 (configuration not stated) | 81.82% |
| Cn1ccnc1-c1cn(CCc2nnc(N)s2)nn1 | 90.14% |
| CC(C)c1nc(C2CCCN(C(=O)CN3CCN(C)CC3)C2)no1 (configuration not stated) | -17.54% |
| OC(CNC1CCSCC1)c1cccc(OCc2ccccc2)c1 (configuration not stated) | 91.01% |
| Cn1cc(S(=O)(=O)NCC(C)(O)c2ccsc2)cn1 (configuration not stated) | 76.2% |
| COc1ccccc1OCCNC(=O)NCc1nc(C)no1 | -10.03% |
| c1cnnc(N2CCCC(NCc3ccc(-n4cccn4)cc3)C2)c1 (configuration not stated) | -2.089% |
| Cc1cnc(C(C)(C)NC(=O)NCc2ccon2)s1 | -28.31% |
| CCN(Cc1nc2c(cnn2C)c(=O)[nH]1)c1cccc(F)c1 | 1.042% |
| O=C(Cn1cnc(NC(=O)CC2CCCC2)n1)NCc1ccccc1 | -4.841% |
| CC(NC(=O)N1CCN(c2cccs2)CC1)c1ccncc1 (configuration not stated) | -4.876% |
| Fc1ccc(CN2CCCn3cnc(COCC4CC4)c3C2)cc1.O=C(O)C(F)(F)F | 3.17% |
| O=C(O)C(F)(F)F.O=C(O)C(F)(F)F.c1ccc(NCc2cn3c(n2)CN(Cc2cccs2)CC3)nc1 | 4.417% |
| Cc1noc(Cl)c1CC(=O)N1CCCC(n2cccn2)C1 (configuration not stated) | -0.9782% |
| Cc1cccc(N2CCCC3(C2)CN(S(C)(=O)=O)CCO3)c1 (configuration not stated) | -0.08325% |
| Cc1ccc2nc(C)c(C)c(C(=O)NCCCn3ccnn3)c2c1 | -15.24% |
| Cc1nc(CCNC(=O)C2CCN(C(C)C)CC2)sc1Cl | 3.943% |
| N#CCCCS(=O)(=O)NC1(c2cccc(Cl)c2)CC1 | 95.05% |
| Cn1nc(C(=O)NC2CCCCC2)cc1NC(=O)C1CC1 | 0.3949% |
| O=C(c1ccc(-c2nc[nH]n2)cc1)N1CCOC(C(F)(F)F)C1 (configuration not stated) | 16.44% |

| Structure (SMILES) | Percent Effect |
| --- | --- |
| COC(=O)c1ccc(Cl)c(CN(C)Cc2ncnn2C)c1 | -12.36% |
| Cc1cc(C2CCCN2C(=O)Cn2c(C)cc(=O)c3ccccc32)on1 (configuration not stated) | -2.941% |
| COC(=O)c1ccccc1NS(=O)(=O)c1c(C)nn(C)c1C | 21.66% |
| CC(=O)N1C[C@@H](c2ccsc2)[C@@H]2CN(Cc3cccc(Cl)c3)CC[C@@H]21 | 2.234% |
| COc1cccc(S(=O)(=O)N2C[C@@H](N(C)C)[C@H](C(C)C)C2)c1 | -6.322% |
| CC(C)c1noc(C(C)S(=O)(=O)Cc2nc(C3CC3)no2)n1 (configuration not stated) | 8.57% |
| COc1ccc(S(=O)(=O)NCC(c2cccn2C)N(C)C)c(C)c1 (configuration not stated) | 5.566% |
| CC(C)OCCN1CCC(Nc2nccnc2C#N)CC1 | 120.8% |
| CN(C)C(=O)CNC(=O)CCn1ncc2c(Cl)cccc21 | 7.628% |
| Cc1cccc(OCCC(=O)N2CCN(S(=O)(=O)N(C)C)CC2)c1C | -2.723% |
| CCn1cnnc1CN(C)C(=O)c1cc(COc2cccc(F)c2)[nH]n1 | -21.78% |
| Cc1ccsc1C(=O)N1CCC(c2nccn2Cc2ccncc2)CC1 | -26.92% |
| Cc1nn(C)c(C)c1C1CCCN1C(=O)CCc1ccco1 (configuration not stated) | 103% |
| Cc1cc(N2CCC(CO)(CC3CCCCO3)CC2)nc2ccccc12 (configuration not stated) | -15.69% |
| CC(C)CN(CC(C)C)Cn1ncc2cn(-c3ccccc3)nc2c1=O | 8.982% |
| CCc1[nH]n(C)c(=N)c1-c1ccc2c(c1)OCO2 | -3.293% |
| CN(CC(=O)N(C)C1CCCCC1)C1CCc2ccccc21 (configuration not stated) | -4.106% |
| CCOCCCNC(=O)N(C)Cc1ccc(SC)c(OC)c1 | 10.44% |
| CC1CCN(S(=O)(=O)N2CCc3c(c(C(=O)O)nn3CC3CC3)C2)CC1 | -12.69% |

Reference: ChEMBL document CHEMBL3988442, “University of Dundee, Small-Polar-MMV Screening Library” (2021)
